Screen size: about 150,000 compounds; about 540 (0.36%) showed an effect of 50% or more. Only a selection was taken, and strong results are over-represented in it overall.

The test system of this test is Plasmodium falciparum. Nature of the test: Primary screen in NF54 nanoGlo assay, in single point, at 2uM, 72h; a lower Z score goes with more inhibition. In kind it is functional, Erythrocyte. The following applies: timepoint 72 hour.
For the molecule `CN1CC2(CCN(Cc3ccccc3OCCc3ccccc3)CC2)CC1=O`, the “% Inhibition” value is listed as 0% and the Z score is recorded as -0.02.
As to `CCC(C)(CC)[C@@](O)(C#CC[N+]1(Cc2ccccc2)CCCCC1)c1ccccc1`, the “% Inhibition” value was 38% and the Z score stood at -1.99.
Regarding `COC[C@H]1CCN(c2nc(-c3ccccn3)nc3c2CCNCC3)C1`, the “% Inhibition” value is -2% and the Z score amounted to 0.41.
The corresponding values for `OC1=Nc2c(ncn2-c2cccnc2)[C@@H](c2ccc(F)c(F)c2)C1` are 0% and -0.05.
The like results for `CCN(CC)S(=O)(=O)c1ccc2c(c1)nnn2CCNC(=O)Nc1cccc(F)c1` were, in that order, 26% and -2.96.
The like results for `O=C(NC1CC1C1CCCCC1)N1CCS(=O)(=O)CC1` (centres undefined) were, in that order, 77% and -9.17.
For `Cc1ccc[n+](Cc2ccc3ccccc3n2)c1`, the “% Inhibition” value is given as 59% and the Z score is recorded as -7.89.
The corresponding values for `CN1CCC[C@@H]1CCNC(=O)c1ccc2nc(-c3ccc(F)cc3)cn2c1` are 8% and -1.12.
In the case of `CCCCN(C1CCCCCC1)S(=O)(=O)N1CCC[C@@H]1COC`, the “% Inhibition” value is listed as 3% and the Z score is recorded as -0.54.
The corresponding values for `Cc1ccc(CN(C(=O)c2ccccc2C)c2cccc(CC(=O)NCCN3CCCC3)c2)cc1` are -9% and 1.17.
Consider `Cc1ccc(-c2cc(C(=O)NC3CC3)nn2C)cc1`, for which the “% Inhibition” value is recorded as -10% and the Z score worked out at 1.31.
The corresponding values for `Cc1ccc(OCC(=O)Nc2noc(-c3ccc(F)cc3)n2)cc1` are -8% and 1.23.
The corresponding values for `O=C1C2CCCCN2C(=O)N1CC(O)COc1ccc(F)cc1` (centres undefined) are -5% and 0.77.
The like results for `O=C(Nc1onc2c1CCC2)c1ccc2ccccc2c1` were, in that order, 76% and -8.19.
In the case of `COc1ccc(C)c2sc(N(CCCn3ccnc3)C(=O)Cc3ccc(F)cc3)nc12`, the “% Inhibition” value turned out to be 78% and the Z score was -7.85.
The like results for `C[C@H]1Cc2ccccc2N1C(=O)Cn1cc(-c2ccn(C)n2)nn1` were, in that order, 6% and -0.77.
For the molecule `CC(=O)[C@H](C)n1nc(C2CC2)ccc1=O`, the “% Inhibition” value was -17% and the Z score is reported as 2.21.
The corresponding values for `Cc1ccc(S(=O)(=O)NCCn2c3ccccc3c3c(C)cc(C)nc32)cc1` are -5% and 0.73.
Take `Cc1ccc(C(=O)Nc2cc3c4c(c2)C2CCCC2CN4CC2CCCC32)cc1` (centres undefined): the “% Inhibition” value is given as 57% and the Z score was -4.94.
The corresponding values for `Cc1cc(C)cc(NC(=O)C23CCC(C)(C(=O)C2=O)C3(C)C)c1` (centres undefined) are 9% and -1.39.
The like results for `CCn1ccc(C(=O)N2CCCN(Cc3c(C)noc3C)CC2)n1` were, in that order, -3% and 0.35.
The corresponding values for `Cc1ncsc1CN(C)[C@@H](C(=O)O)c1ccsc1` are 3% and -0.57.
For the molecule `CCOC(=O)c1cn(CCc2c[nH]cn2)cc(Oc2ccccc2)c1=O`, the “% Inhibition” value is listed as 0% and the Z score was -0.09.
The like results for `Cc1ccc(CNC[C@H](O)c2cccnc2)c(Br)c1` were, in that order, 7% and -0.68.
Consider `Cc1noc(C)c1CC(=O)N1CCCCCC1`, for which the “% Inhibition” value is given as -23% and the Z score was found to be 2.1.
The like results for `COc1ccc(-c2nn3c(N4CCCCCC4)cc(C)nc3c2C)cc1OC` were, in that order, -8% and 1.59.
As to `O=c1c2ccoc2ccn1Cc1ccc(OC(F)F)cc1`, the “% Inhibition” value was -8% and the Z score worked out at 0.89.
Consider `CC(C)(C)OC(=O)N1CCC[C@@H]1CNC1CC1`, for which the “% Inhibition” value is reported as -7% and the Z score is on record as 0.86.
The corresponding values for `Cc1cc2[nH]c(=O)[nH]c2cc1S(=O)(=O)NC1CCCCC1` are -5% and 0.69.
The like results for `O=C(C1CCC(C2CC2)N1)N1CCC2(CCc3ccccc3C2=O)CC1` (centres undefined) were, in that order, 1% and -0.19.
The corresponding values for `CCn1ccc(C(=O)N2CCc3cc4ccc3[C@@H]2c2cccc(c2)OCCCNC(=O)c2cc(ccc2O)O4)cc1=O` are 7% and -1.26.
Regarding `O=C(COc1ccc(Cl)cc1)N1CC(=O)N2CCc3ccccc3[C@@H]2C1`, the “% Inhibition” value came out at -8% and the Z score is recorded as 1.08.
The like results for `Cc1cc(N2CC(OCc3ccccc3)C2)nc(Nc2cccc(O)c2)n1` were, in that order, 91% and -12.9.
For `CCCN1CCCC[C@H]1C(=O)NCCCn1ccnc1`, the “% Inhibition” value was -6% and the Z score came out at 1.01.
The like results for `Clc1cnn(CCN2CCc3onc(-c4cccc5ccccc45)c3C2)c1` were, in that order, -5% and 0.7.
The like results for `CO[C@H]1COCC[C@@H]1NC(=O)c1ccc(C#CC(C)(C)O)o1` were, in that order, 1% and -0.19.
For the molecule `CC1(C)CCC(Nc2ccc(C(N)=O)nn2)CC1`, the “% Inhibition” value amounted to 77% and the Z score is given as -11.08.
The like results for `CN(C[C@H](O)C(F)(F)F)C(=O)c1ccc(C#N)cn1` were, in that order, -15% and 1.32.
The like results for `COc1ccc(CNC(=O)CCc2c(C)nn(-c3ccc4nnc(C)n4n3)c2C)c(OC)c1` were, in that order, 5% and -0.63.
The like results for `Cc1nn(C(C)C)c(C)c1CN(C)C(=O)c1cc(C#N)c[nH]1` were, in that order, 0% and -0.07.
`CCOc1cccc(-c2ccc3nc(-c4cccc(OC)c4)c(CCC(=O)NC4CC4)n3c2)c1`: the “% Inhibition” value is given as 4% and the Z score worked out at -0.75.
For `Cc1ccc2c(c1)C(=O)N1CCCC1C(=O)N2CC(=O)NCC1CCCO1` (centres undefined), the “% Inhibition” value is on record as -1% and the Z score was found to be 0.1.
